The text below walks through data of PubChem BioAssay AID1347074 (Center for Chemical Genomics, University of Michigan, 2019).

Structures are written as SMILES. Out of some 47,000 compounds screened, about 2,800 (6%) were called active. For the sample, actives were picked, then their nearest neighbours and some compounds at random. Values without a mark were called inactive. Rule as the data show it: active = z-score above about 3 (passing the limit was not always enough); inactive = the rest.

In the assay the target is Endoribonuclease Dicer (Homo sapiens) (UniProt Q9UPY3). The assay is described as follows: Dicer cleavage of pre-miR-21 blockers – biochemical, cat-ELCCA, chemiluminescence, primary screen (AID 1347074).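 Also: plate controls were vehicle for no effect and no enzyme for full effect; higher signal means more uncleaved substrate so more Dicer inhibition.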 The settings on record: cat-ELCCA pre-miR-21 Dicer processing, at 25 µM, active compounds read high.
Sequence of Endoribonuclease Dicer (Homo sapiens) (Q9UPY3 whole entry, looked up): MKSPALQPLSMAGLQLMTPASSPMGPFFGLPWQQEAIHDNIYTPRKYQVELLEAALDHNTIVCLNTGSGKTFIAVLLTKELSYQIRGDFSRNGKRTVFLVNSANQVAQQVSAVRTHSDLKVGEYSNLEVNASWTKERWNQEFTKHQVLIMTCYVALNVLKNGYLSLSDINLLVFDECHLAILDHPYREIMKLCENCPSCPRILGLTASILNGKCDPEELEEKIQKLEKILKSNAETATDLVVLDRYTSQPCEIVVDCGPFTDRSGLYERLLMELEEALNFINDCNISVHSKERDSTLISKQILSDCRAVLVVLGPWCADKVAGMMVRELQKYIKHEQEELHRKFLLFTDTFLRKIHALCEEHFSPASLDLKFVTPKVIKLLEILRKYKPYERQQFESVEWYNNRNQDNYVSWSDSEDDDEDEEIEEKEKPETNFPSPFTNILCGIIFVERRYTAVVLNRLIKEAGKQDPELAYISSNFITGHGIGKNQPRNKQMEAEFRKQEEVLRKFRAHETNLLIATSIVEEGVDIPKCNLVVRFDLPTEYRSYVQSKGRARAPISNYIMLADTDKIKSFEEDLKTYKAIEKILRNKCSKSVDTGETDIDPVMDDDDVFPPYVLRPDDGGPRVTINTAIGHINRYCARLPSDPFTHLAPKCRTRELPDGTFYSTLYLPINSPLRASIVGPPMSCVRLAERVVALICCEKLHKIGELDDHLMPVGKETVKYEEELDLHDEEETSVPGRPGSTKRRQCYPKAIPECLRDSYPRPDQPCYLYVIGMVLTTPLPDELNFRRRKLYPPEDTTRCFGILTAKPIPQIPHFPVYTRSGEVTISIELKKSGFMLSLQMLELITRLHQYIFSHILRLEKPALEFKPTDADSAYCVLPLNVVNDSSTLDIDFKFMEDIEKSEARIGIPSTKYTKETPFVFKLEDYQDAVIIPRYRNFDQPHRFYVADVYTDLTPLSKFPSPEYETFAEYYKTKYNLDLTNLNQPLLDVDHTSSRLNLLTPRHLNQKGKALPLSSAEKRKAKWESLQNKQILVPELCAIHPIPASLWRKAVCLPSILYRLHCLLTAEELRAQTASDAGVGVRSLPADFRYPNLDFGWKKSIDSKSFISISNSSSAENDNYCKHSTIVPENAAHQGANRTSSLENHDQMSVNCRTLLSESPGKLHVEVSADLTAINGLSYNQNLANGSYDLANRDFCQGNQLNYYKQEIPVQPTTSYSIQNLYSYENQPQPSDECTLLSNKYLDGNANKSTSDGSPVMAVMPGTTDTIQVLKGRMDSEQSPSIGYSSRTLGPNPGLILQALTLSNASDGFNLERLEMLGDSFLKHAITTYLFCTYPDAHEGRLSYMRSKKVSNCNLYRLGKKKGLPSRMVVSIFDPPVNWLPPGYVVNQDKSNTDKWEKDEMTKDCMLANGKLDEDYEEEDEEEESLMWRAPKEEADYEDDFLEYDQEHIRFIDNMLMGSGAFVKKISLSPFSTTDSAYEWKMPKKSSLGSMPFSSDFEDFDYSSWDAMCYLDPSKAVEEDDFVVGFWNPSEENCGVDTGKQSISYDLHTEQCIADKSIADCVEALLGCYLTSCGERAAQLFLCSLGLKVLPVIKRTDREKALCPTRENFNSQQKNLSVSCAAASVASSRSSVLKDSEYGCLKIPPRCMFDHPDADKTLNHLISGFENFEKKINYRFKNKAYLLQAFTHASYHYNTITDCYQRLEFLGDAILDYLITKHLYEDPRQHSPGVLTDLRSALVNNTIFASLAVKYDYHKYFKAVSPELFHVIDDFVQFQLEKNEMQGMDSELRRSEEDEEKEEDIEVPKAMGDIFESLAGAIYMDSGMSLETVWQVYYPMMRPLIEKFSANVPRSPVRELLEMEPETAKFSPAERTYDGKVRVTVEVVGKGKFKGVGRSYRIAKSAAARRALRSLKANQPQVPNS
For the molecule `O=C1CC(c2ccccc2)N(c2ccc(OC(F)(F)F)cc2)C(=S)N1` (stereo not given), the z-score is -0.98. Turning to `COC(=O)/C=C(\Nc1ccccc1Oc1ccc(Cl)cc1Cl)C(=O)OC`, the z-score was 2.01.

On to `Cc1ccc(C(=O)Nc2ccccc2Sc2nc3ccccc3c(C)c2C#N)cc1`, for which the z-score is -1.01. For the molecule `Cc1ccc(NC(=O)Nc2cc(-c3ccccc3)nn2C)cc1Cl`, the z-score is 0.04. As for `C/C(=N\OC(=O)c1ccc(Cl)cc1)c1nnn(-c2cc(C(F)(F)F)cc(C(F)(F)F)c2)c1C`, the figure is 0.47. Turning to `COC(=O)c1ccccc1N(C)C(=O)c1cc(OC)c(OC)c(OC)c1`, the z-score is -0.98.

Consider `Nc1c(C(=O)c2ccc(Cl)cc2)sc2nc(-c3cccs3)cc(C(F)(F)F)c12`, for which the z-score is 4.28 (active). As for `O=C(CSc1nc2c(c(C(F)(F)F)n1)CCc1ccccc1-2)NCc1cccnc1`, the figure is 2.31. As for `Cc1onc(-c2c(Cl)cccc2Cl)c1C(=O)NN(C)c1ccc([N+](=O)[O-])cn1`, the z-score was 0.9.

Regarding `CCS(=O)(=O)n1nc(-c2ccccc2)nc1SCc1ccccc1`, the z-score is 3.99 (active). Regarding `CC1(C)S[C@@H]2[C@H](NC(=O)COc3ccccc3)C(=O)N2C1C(=O)O` (stereo not given in full) (tested in a mixture with another compound), the z-score was -0.17. Consider `CCOC(=O)C1=C(c2ccccc2)Nc2nc3ccccc3n2C1c1ccc(O)c(OCC)c1` (stereo not given), for which the z-score was -6.05. Consider `Cc1cc(-c2cccs2)c2c(N)c(C(=O)c3ccccc3)sc2n1`, for which the z-score is 0.82. Take `Cc1cn(C(=O)Nc2ccccc2)nc1-c1cccs1`: the z-score was 1.17. On to `CCCCC(=O)N(c1ccc2oc(=O)sc2c1)S(=O)(=O)c1ccc(F)cc1`, for which the z-score was 3.38 (active). Consider `CCCCN1C(=O)C(c2c(C)[nH]n(-c3ccccc3)c2=O)(C(F)(F)F)C2=C1CC(C)(C)CC2=O` (stereo not given), for which the z-score is -2.96.

`O=C(NNc1nc(-c2ccc(F)cc2)cs1)c1ccc(Cl)cc1`: the z-score is 5.33 (active).

Regarding `COc1cccc(-n2[nH]nnc2=S)c1`, the z-score was 1.1. For the molecule `O=C(Nc1ccc(F)cc1F)N1CCN(c2ccccn2)CC1`, the z-score is 2.53. For `N#CC1=C(N)Oc2cc(O)ccc2C1c1cccc(Br)c1` (stereo not given), the z-score was -2.59.

In the case of `CCOC(=O)c1sc(N2C(=O)c3oc4ccccc4c(=O)c3C2c2cccs2)nc1C` (stereo not given), the z-score was 1.43.

Take `CCOCc1ccc2oc(C(=O)OCCN(CC)CC)cc2c1`: the z-score is 0.17. As for `CN(C)c1ccc(NC(=O)CSc2nc(-c3ccco3)cc(C(F)(F)F)n2)cc1`, the figure is -1.78.

`CCOC(=O)c1c(C)[nH]c(=O)c([N+](=O)[O-])c1O`: the z-score was 0.2. As for `Cc1[nH]cc(Br)c(=O)c1OCC(=O)O`, the figure is 4.04 (active); as for `O=C(CSCc1c(F)cccc1Cl)NCc1ccc2c(c1)OCO2`, 1.3. Regarding `CCOc1ccc(S(=O)(=O)N2CCSC2c2cccc(Cl)c2)cc1` (stereo not given), the z-score is 1.41. As for `CCCCOc1cc(O)c2c(=O)cc(-c3ccccc3)oc2c1`, the figure is -0.66; as for `CCOC(=O)/C(=N\Nc1ccccc1)c1csc(N)n1`, 0.02. Consider `CCOc1ccccc1C1Nc2c(C)cccc2-c2cc(C)nn21` (stereo not given), for which the z-score was 4.42 (active). As to `COc1ccc(-c2cc3nccc(-c4cc(F)ccc4O)n3n2)cc1`, the z-score is 1.88. Consider `COc1ccc(CN2CCN(Cc3ccccc3OC)CC2)cc1Br`, for which the z-score is 3.53 (active). In the case of `CCN1C(=O)C2(/C(=C(/O)c3ccc(C)c(F)c3)C(=O)C(=O)N2CCCOC)c2ccccc21` (stereo not given), the z-score is -0.56. Regarding `CS(=O)(=O)N1N=C(c2c(-c3ccccc3)c3cc(Cl)ccc3[nH]c2=O)CC1c1cccs1` (stereo not given), the z-score was 0.27. As for `Cc1oc2cc(Br)c(OC(=O)c3ccco3)cc2c1C(=O)OC(C)C`, the figure is 1.65. `CCOC(=O)c1cc(-c2ccccc2)sc1NC(=S)N1CCN(c2ccccc2)CC1`: the z-score is 1.09. As for `COc1cccc(-c2nc(-c3cc4cc(C)ccc4[nH]c3=O)no2)c1`, the z-score is 0.33. Take `COCCCNc1nc(-c2ccccc2)cs1`: the z-score is 1.18. For `O=C(NCc1ccccc1)c1cc2sccc2s1`, the z-score is 3.86 (active).

Turning to `CSc1nnc(/N=C/c2ccccc2O)s1`, the z-score is 0.16. As for `O=[N+]([O-])c1cc(-c2cnc3ccccc3n2)ccc1Sc1ccccn1`, the figure is 15.7; as for `O=C1C2=C(Nc3ccccc3S(=O)(=O)C2c2ccc(Cl)cc2)c2ccccc21` (stereo not given), 5.21 (active). For `Cc1c2occ(-c3ccccc3)c2cc2c1oc(=O)c1ccccc12`, the z-score is 2.4. Regarding `Nc1nc(COc2ccccc2Cl)ncc1S(=O)(=O)c1ccccc1`, the z-score was -2.39. As for `CC1=N/C(=C/c2ccccc2O)C(=O)O1`, the figure is 0.13. With `Cn1c(SCC(=O)Nc2cccc(C(F)(F)F)c2)nnc1SCC(=O)Nc1cccc(C(F)(F)F)c1`, the z-score was -0.05. As for `CC(C)Cn1c(Cn2c3ccccc3c3ccccc32)n[nH]c1=S`, the figure is 3.9 (active). For the molecule `CCCc1c(C)nc2scc(-c3ccc(Cl)cc3)n2c1=O`, the z-score is 1.65.

Turning to `CCCCc1ccc(-n2c(-c3ccc(F)cc3)coc2=O)cc1`, the z-score is 9.25 (active). With `Cc1onc(-c2c(Cl)cccc2Cl)c1C(=O)N=S(C)(C)=O`, the z-score was 0.49. For `CC(C)Oc1ccccc1Oc1ccc([N+](=O)[O-])cn1`, the z-score is 14.5 (active). With `Fc1cccc(-c2nn3c(COc4ccccc4)nnc3s2)c1`, the z-score is 0.92. Consider `C=CCSc1nc(Nc2ccc(Cl)cc2)c2cnc(N3CCOCC3)nc2n1`, for which the z-score is 0.68. For `ONC(=Nc1cccc(Cl)c1)c1ccccc1`, the z-score was 0.78.

Take `CN(C)c1ccc(/C=C2\CCC/C(=C\c3ccc(N(C)C)cc3Cl)C2=O)c(Cl)c1`: the z-score is 3.37 (active). Take `CC(c1ccccc1)C1C(C#N)=C(N)Oc2n[nH]c(-c3ccccc3)c21` (stereo not given): the z-score is -0.54. As for `CCc1ccnc(NC(=O)Nc2ccc(OCc3ccccc3)cc2)c1`, the figure is 0.13; as for `Cn1c2c(c(=O)n(C)c1=O)C(C(=O)Nc1ccc(Cl)cc1)CC(=O)N2` (stereo not given), 1.36; as for `O=C1c2oc3ccccc3c(=O)c2C(c2cccc(O)c2)N1c1ccccn1` (stereo not given), 3.7 (active). As for `Cc1cc(C)c2c(N)c(-c3n[nH]c(=S)n3C)sc2n1`, the figure is -3.29; as for `CCCCOCC1CC2(CC(C)(c3csc(Nc4ccccc4Cl)n3)OC2=O)C(=O)O1` (stereo not given), 0.26. Take `Cc1cc(NC(=O)Nc2ccccc2)n(-c2ccccc2)n1`: the z-score was -0.46. As for `COc1cccc(C2Nc3cccc4cccc(c34)N2)c1`, the z-score is 3.24 (active).

Consider `Cc1ccc(C)c(-c2nc(C)sc2CC(=O)O)c1`, for which the z-score was 0.81. For the molecule `COc1ccc(-c2nn3c(-c4ccccc4)nnc3s2)cc1OC`, the z-score was -0.95.
